Inconclusive results are not listed. Values without a mark were called inactive. Calls of active or inactive are those of the source. Calls come from the whole dose curve; as a rule, active = well fitted inhibition curve with a large enough effect; inconclusive = small, poorly fitted or top-dose-only effect; inactive = flat fitted curve, though single readings scatter.
% is set by controls: 0 for no effect and ±100 for the full control effect.

The subject of the assay is HaCat. Nature of the assay: Cytotoxic Profiling of Annotated Libraries Using Quantitative High-Throughput Screening (AID 1296008). Note: nearly all actives have a fitted effect of over 60% in size. To be noted: Five cell lines viability, CellTiter-Glo ATP luminescence, 48-72 h; max response: active compounds read low. The method in brief: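 Compounds were pin-transferred onto cells and incubated 48 or 72 hr at 37 degree Celsius, 95% humidity. CellTiter-Glo was added, plates sat 10 min at room temperature, then ATP-coupled luminescence was imaged as the viability read-out.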
For orientation: In ATP-based viability assays light output follows the ATP content of the culture.
With `CN1[C@@H]2CC[C@H]1CC(OC(=O)c1c[nH]c3ccccc13)C2` (stereo not given in full), the max response was 0.428% and the compound was classed as inactive.

On to `CC(O)(P(=O)(O)O)P(=O)(O)O`, for which the compound was called inactive.

Take `Cc1c(C(C)C)c(=O)n(-c2ccccc2)n1C`: the outcome was inactive.

With `CCCCC(=O)O[C@]1(C(=O)CO)CC[C@H]2[C@@H]3CCC4=CC(=O)CC[C@]4(C)[C@H]3[C@@H](O)C[C@@]21C`, the outcome was inactive.

Turning to `O=c1[nH]c(=O)n([C@H]2CCCO2)cc1F`, the compound was called inactive.

For the compound `COC(=O)CCc1ccc(OCC(O)CNC(C)C)cc1` (stereo not given), the max response was -0.177% and the result was inactive.

In the case of `Cc1cc2c(cc1CC(=O)c1sccc1S(=O)(=O)Nc1onc(C)c1Cl)OCO2`, the max response was -2.94% and the call was inactive.

Consider `CC(C)(C)NC(=O)[C@@H]1CN(Cc2cccnc2)CCN1C[C@@H](O)C[C@@H](Cc1ccccc1)C(=O)N[C@H]1c2ccccc2C[C@H]1O`, for which the max response was -2.17% and the call was inactive.

`CCCCS(=O)(=O)N[C@@H](Cc1ccc(OCCCCC2CCNCC2)cc1)C(=O)O`: the max response is -0.76% and the result was inactive.

In the case of `Cc1onc(-c2c(Cl)cccc2Cl)c1C(=O)N[C@@H]1C(=O)N2[C@@H]1SC(C)(C)[C@@H]2C(=O)O`, the max response is -4.29%.

Consider `CN1CCN(C(c2ccccc2)c2ccccc2)CC1`, for which the max response is -15.7% and the call was inactive.

For `O=C(O)CNC(=O)c1ccccc1`, the call was inactive.

Regarding `COC(=O)[C@@H]1CC2=CC(=O)CC[C@]2(C)[C@@]23O[C@@H]2C[C@@]2(C)[C@@H](CC[C@@]24CCC(=O)O4)[C@H]13`, the result was inactive.

On to `NC(CS)C(=O)O` (stereo not given), for which the outcome was inactive.

`CN(C)CCOc1ccccc1Cc1ccccc1`: the outcome was inactive.

For `CCOC(=O)OC(C)OC1=C(C(=O)Nc2ccccn2)N(C)S(=O)(=O)c2ccccc21` (stereo not given), the call was inactive.

Regarding `N[C@H](Cc1c[nH]c2ccccc12)C(=O)O`, the result was inactive.

As for `C[C@H](O)C(=O)Nc1c(I)c(C(=O)NC(CO)CO)c(I)c(C(=O)NC(CO)CO)c1I`, the result was inactive.

In the case of `CC(C)COC(=O)c1ccc(N)cc1`, the compound was called inactive.

On to `Cc1ccc(C(=O)C(C)CN2CCCCC2)cc1` (stereo not given), for which the outcome was “inactive; activator”.

Take `CC1(C)O[C@@H]2[C@@H](CO[C@@]3(COS(N)(=O)=O)OC(C)(C)O[C@@H]23)O1`: the compound was called inactive.

For `CCN(CCCCOC(=O)c1ccc(OC)c(OC)c1)C(C)Cc1ccc(OC)cc1` (stereo not given), the result was inactive.

Regarding `CN=C(NC#N)Nc1ccc(C2=NNC(=O)CC2C)cc1` (stereo not given), the compound was called inactive.

In the case of `Cc1nc2n(c(=O)c1CCN1CCC(c3noc4cc(F)ccc34)CC1)CCC[C@H]2O`, the outcome was inactive.

These data come from PubChem BioAssay (NCATS).
